Screens as filed in PubChem BioAssay.
ssDAF12 agonist: activates DAF-12 receptor from parasite S. stercoralis | activation, % at 6.8 µM | 370,000 compounds, 1% hits | HEK293 ssDAF-12/GRIP1 lit1-tk-luc reporter, luminescence; % of 3 µM dafachronic acid response | AID 652126;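 active = activation above the mean over all tested compounds plus 3 SD, cut at about 0.9% in these data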;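 note: 0% = DMSO-only wells and 100% = 3 µM delta7-dafachronic acid wells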
DAX1 inh-1: inhibits human nuclear receptor DAX1. P51843. HEK293 Gal4-DAX1 luciferase reporter, luminescence. AID 504766. 340,000 compounds, 0.99% hits. inhibition, % at 6.75 µM;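 active = inhibition above the mean over all tested compounds plus 3 SD, cut at about 4.2% in these data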;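 note: 0% = DAX1-transfected cells with DMSO and 100% = empty-vector control cells with DMSO; inhibition shows as a rise in luminescence from relieved DAX1 repression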
Target sequence (P51843 207-470 limits assumed): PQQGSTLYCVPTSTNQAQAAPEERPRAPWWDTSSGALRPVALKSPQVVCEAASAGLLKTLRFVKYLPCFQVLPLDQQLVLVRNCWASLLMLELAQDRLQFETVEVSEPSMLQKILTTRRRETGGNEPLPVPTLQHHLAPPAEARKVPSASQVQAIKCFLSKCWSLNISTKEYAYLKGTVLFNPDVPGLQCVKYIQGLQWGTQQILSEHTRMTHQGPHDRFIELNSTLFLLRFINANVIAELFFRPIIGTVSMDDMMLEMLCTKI
hgDAF12 agonist: activates the H. glycines DAF-12 receptor ligand-binding domain; HEK293 GAL4-hgDAF12 UAS-luciferase reporter, agonist luminescence; normalized to butyrate control; activation, % at 6.8 µM; 370,000 compounds, 1.8% hits; AID 687014;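 active = activation above a cutoff set at the mean of all screened compounds plus 3 SD, cut at about 10% in these data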;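 note: 0% = DMSO wells and 100% = sodium butyrate wells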
DAX1 inh-2: DAX1 (NR0B1) inhibition, primary screen; HEK293T StAR-luciferase reporter, SF-1/DAX-1 repression relief; inhibition, % at 6.8 µM; 370,000 compounds, 1.1% hits; AID 652010;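 active = inhibition above the mean over all tested compounds plus 3 SD, cut at about 3.6% in these data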;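 note: 0% = DAX-1 cells with DMSO and 100% = cells lacking DAX-1 with DMSO; higher inhibition means more luminescence from relief of DAX-1 repression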
hcDAF12 agonist: H. contortus DAF-12 activation, primary screen; 370,000 compounds, 1.4% hits; activation, % at 6.8 µM; HEK293 hcDAF-12 lit1-tk-luc reporter, luminescence; 0% DMSO, 100% Δ7-dafachronic acid;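 active = activation above the mean of all tested compounds plus 3 SD, cut at about 5.5% in these data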;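 note: 100% = response to 3 µM Δ7-dafachronic acid high control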
AHR activator: activators of human aryl hydrocarbon receptor | P35869 | AHR-responsive luciferase reporter cells, luminescence | activation, % at 5 µM | 320,000 compounds, 2.5% hits; in the data active = activation above about 47%;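 note: 0% = vehicle wells and 100% = reference agonist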
LXRb hcDAF ctr: LXR-beta agonism as hcDAF-12 counter-screen; shares compounds with hcDAF12 agonist; activation, % at 6.8 µM; 3,400 tested, under 10 active; HEK293 Gal4-LXR tk-luc reporter, luminescence, 24 h; normalized: DMSO 0%, positive control 100%;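 active = mean percent activation of the reporter above a cutoff set as the average over tested compounds plus their standard deviation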
Target sequence (P55055 whole entry, looked up, the tested form may be a part): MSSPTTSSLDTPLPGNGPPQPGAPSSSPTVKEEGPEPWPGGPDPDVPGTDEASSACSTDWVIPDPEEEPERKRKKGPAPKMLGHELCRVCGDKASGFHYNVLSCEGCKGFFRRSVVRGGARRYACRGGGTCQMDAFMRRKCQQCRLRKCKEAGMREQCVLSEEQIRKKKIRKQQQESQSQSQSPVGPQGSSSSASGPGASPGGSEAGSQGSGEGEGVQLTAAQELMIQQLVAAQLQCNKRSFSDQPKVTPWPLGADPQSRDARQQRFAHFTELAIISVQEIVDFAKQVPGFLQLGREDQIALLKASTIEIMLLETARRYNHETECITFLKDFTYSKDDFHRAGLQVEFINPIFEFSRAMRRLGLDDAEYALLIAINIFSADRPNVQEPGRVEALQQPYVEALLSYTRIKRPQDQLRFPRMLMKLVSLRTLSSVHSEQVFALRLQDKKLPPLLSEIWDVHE
hcDAF12 conf: hcDAF-12 agonism, confirmation assay; shares compounds with hcDAF12 agonist; HEK293 hcDAF-12 lit1-tk-luc reporter, luminescence; % of Δ7-dafachronic acid response; activation, % at 6.8 µM; 3,400 compounds, 61% hits;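 active = mean activation across triplicate tests above the threshold derived from the earlier primary screen, cut at about 5.5% in these data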;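 note: 0% = DMSO only wells and 100% = 3 µM Δ7-dafachronic acid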
hgDAF12 conf: confirmation of H. glycines DAF-12 agonists | shares compounds with hgDAF12 agonist | HEK293 GAL4-hgDAF12 luciferase reporter, agonist mode; percent of butyrate response | activation, % at 6.8 µM | 3,300 compounds, 80% hits | AID 743050;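 active = mean activation over triplicate wells above the hit cutoff derived from the earlier primary screen, cut at about 11% in these data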;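 note: 0% = DMSO low control and 100% = 2 mM sodium butyrate high control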
LXR ag 2: activates human LXR-beta, counter-screen for DAF-12 agonists; shares compounds with hgDAF12 agonist; HEK293 Gal4-LXR luciferase reporter, 24 h; activation, % at 6.8 µM; 3,300 tested, under 10 active;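 active = mean activation of the triplicate above a set limit carried over from the primary screen, none filed active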
The depositor's hits bear a star; . = not tested or not shown. Shown are actives, neighbours in structure and some others; about 5.7% of the full set was active somewhere.

SMILES | ssDAF12 agonist | DAX1 inh-1 | hgDAF12 agonist | DAX1 inh-2 | hcDAF12 agonist | AHR activator | LXRb hcDAF ctr | hcDAF12 conf | hgDAF12 conf | LXR ag 2
N/C(=N\OC(=O)c1ccc(Cl)cc1)c1[nH]ncc1Br | 1 | 3 | 19* | 3 | 12* | 10 | 2 | 7.3* | 21* | 1
COc1ccc(-c2nc3c4ccccc4ccn3c2Cc2cccc(F)c2)cc1OC | 1.0* | . | 16* | -1 | 6.7* | . | 1 | 7.4* | 14* | 0
Cc1ccc(C)c(NC(=O)c2cc3ccccn3n2)c1 | 0 | 1 | 21* | 3.6* | 7.8* | -2 | 1 | 3 | 18* | 1
CN(C)c1ccc(C2NC(=O)c3ccccc3N2)cc1 (stereo not drawn) | 1 | 2 | 14* | 2 | 8.1* | 9 | 2 | 8.3* | 20* | 1
CCOC(=O)c1cc(-c2csc(-c3ccc(C(F)(F)F)cc3)n2)on1 | -1 | 0 | 2 | 0 | 1 | 18 | . | . | . | .
CC(C)NC(=O)Nc1ccc2c(c1)C(=O)N([C@H](C)CO)C[C@H](C)[C@@H](CN(C)C(=O)NC(C)C)O2 | -1 | 0 | -1 | 0 | 1 | . | . | . | . | .
CCn1nc(C)c(CNC(=O)C2CCC(=O)N(CCc3ccc(Cl)cc3)C2)c1C (stereo not drawn) | -1 | 0 | 0 | 0 | -2 | -1 | . | . | . | .
Cc1ccc(N2Cc3ccccc3C2=O)cc1 | 1.5* | 5.4* | 16* | 2 | 12* | 3 | 2 | 8.8* | 17* | 1
Cc1ccc(C2=NCCn3c2c2ccccc2[n+]3[O-])cc1 | 0 | 0 | 1 | 0 | 3 | 20 | . | . | . | .
O=C(NN=C1CCCC1)c1cccs1 | 1 | 3 | 22* | 4.4* | 7.0* | 17 | 0 | 1 | 4 | 0
CC(C)(C)NC(=O)C(c1cccnc1)N(C(=O)c1cccs1)c1ccc(C(C)(C)C)cc1 (stereo not drawn) | -1 | . | 1 | . | 1 | . | . | . | . | .
CC(=O)Nc1ccc(C(=O)Nc2nc(-c3ccccn3)cs2)cc1 | -1 | 0 | 5 | 0 | 3 | 16 | . | . | . | .
COc1ccc(NC(=O)CSc2nnc(-c3ccccc3)n2Cc2ccco2)cc1OC | -2 | -1 | -2 | -1 | -1 | 1 | . | . | . | .
C=CCn1c(C)cc(C(=O)CN2NS(=O)(=O)c3ccccc3C2=O)c1C | 1.8* | 5.4* | 15* | 3 | 8.8* | 22 | 0 | 5.8* | 5 | 0
O=C(COc1ccccc1)N1CCc2ccccc21 | -1 | 1 | 14* | 1 | 8.5* | 3 | 1 | 6.4* | 12* | 1
CC(C)C(NC(=O)c1cccc(S(=O)(=O)N2CCOCC2)c1)C(=O)NCc1ccc(Cl)cc1 (stereo not drawn) | -1 | -1 | 2 | -1 | -2 | 1 | . | . | . | .
S=C(Nc1ccccc1Cl)Nc1ccc(Cl)cc1Cl | -1 | 0 | -1 | 0 | 0 | 4 | . | . | . | .
CCC(CC)c1nc2ccccc2c(=O)[nH]1 | 0 | 0 | 3 | -1 | -3 | -1 | . | . | . | .
Cc1ccc(C(=O)Nn2cnnc2)cc1S(=O)(=O)N1CCOCC1 | 0 | 0 | -2 | -1 | 1 | 0 | . | . | . | .
NC(=S)NN=Cc1c[nH]c2nccnc12 | -1 | 1 | 0 | -2 | -2 | . | . | . | . | .
CCC(=O)NC1=C(Nc2ccc(N)cc2)C(=O)c2ccccc2C1=O | 1 | 3 | 13* | 2 | 7.9* | 55* | 1 | 8.0* | 11* | 1
c1ccc(-c2csc(Nc3cccnc3)n2)cc1 | 1.5* | 1 | 21* | -1 | 8.1* | 31 | 0 | 7.9* | 14* | 1
O=C(CCCc1ccccc1)NC12CC3CC(CC(C3)C1)C2 | 1.2* | 3 | 17* | 2 | 8.4* | 5 | 1 | 6.9* | 15* | 1
Cc1csc(NC(=O)c2ccc3nc[nH]c3c2)n1 | 0 | 1 | 20* | 2 | 9.8* | 33 | 1 | 5 | 20* | 1
O=C(Cc1ccccc1)c1ccccc1C(=O)N1CCCCC1 | -1 | -2 | 0 | 0 | -1 | 0 | . | . | . | .
SMILES | ssDAF12 agonist | DAX1 inh-1 | hgDAF12 agonist | DAX1 inh-2 | hcDAF12 agonist | AHR activator | LXRb hcDAF ctr | hcDAF12 conf | hgDAF12 conf | LXR ag 2
CCc1nnc(NC(=O)CSc2ccc(-c3nc4ccc(C)cc4[nH]3)cn2)s1 | 0 | 3 | 17* | 4.4* | 7.3* | 66* | 1 | 7.8* | 18* | 1
Cc1ccc(NC(=O)c2ccc3c(c2)OCO3)cc1Cl | 1.7* | 4.7* | 17* | 3 | 8.0* | 13 | 1 | 5 | 18* | 1
CCOC(=O)c1ccc(S(=O)(=O)Nc2cc(C(C)(C)C)no2)cc1 | -1 | -1 | -2 | 0 | -1 | 2 | . | . | . | .
CC(=O)Nc1ccc(-c2cn3cc(C)ccc3n2)cc1 | 0 | -1 | 18* | 3.6* | 11* | -5 | 1 | 7.4* | 11* | 0
O=C(Nc1ccc2c(c1)OCO2)c1noc2c1CCCC2 | 1 | 2 | 15* | 2 | 8.1* | 55* | 2 | 8.5* | 16* | 1
O=C(Nc1ccc2c(c1)OCCO2)c1ccc(Br)cc1 | 0 | 2 | 15* | 2 | 8.3* | -4 | 2 | 7.2* | 14* | 1
CC(=C/c1ccccc1)/C=N/NC(=O)c1cccs1 | -1 | . | 19* | 2 | 7.8* | -1 | 2 | 8.2* | 15* | 1
CCCCc1cc(=O)oc2cc(OCC(=O)NC3CCN(Cc4ccccc4)CC3)ccc12 | -1 | 1 | -2 | 0 | -1 | 0 | . | . | . | .
Cc1ccc2oc(-c3ccc(C)c(NC(=S)NC(=O)c4cccs4)c3)nc2c1 | 2.6* | 4.7* | 14* | 3.9* | 11* | 2 | 1 | 8.9* | 14* | 1
c1ccc(C(Nc2cccnc2)c2ccccc2)cc1 | -1 | 1 | 1 | -1 | -1 | . | . | . | . | .
O=C1c2ccccc2CN1CCSC(=S)N1CCSCC1 | . | . | . | . | . | 5 | . | . | . | .
COc1ccc(/C=C(\C#N)c2nc3ccccc3[nH]2)cc1O | 0 | 4 | 9 | 2 | 2 | . | . | . | . | .
